± gives the standard deviation.
Experiments:
Assay in all cases: peptide microarray binding signal (635 nm), min-max normalized on array (fraction of array maximum); higher = stronger binding
[1] = target: T1, HaloTag-ATRX ADD domain (163-292)
T1 chain: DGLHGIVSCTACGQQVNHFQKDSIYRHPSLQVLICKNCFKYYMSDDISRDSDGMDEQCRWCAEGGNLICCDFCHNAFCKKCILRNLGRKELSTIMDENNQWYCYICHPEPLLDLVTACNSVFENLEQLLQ
Procedure: (§1)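 Histone 13-mer peptides were synthesized as cellulose conjugates with a C-terminal 20-atom PEG linker and printed in triplicate on nitrocellulose. The sequence given is the unmodified backbone; PTMs (Kme1/2/3, Kac, Sph/Tph, Rme/Rme2a/Rme2s, Rcit) are listed in the label and the 'peptide modifications' condition. Slides were probed at 4 °C for 1 h with biotin-labelled (HQ)5-HaloTag reader fusions (ATRX-ADD, ING2-PHD) then streptavidin-Alexa647, or with rabbit histone antibodies then anti-rabbit Alexa647. The mean 635 nm signal of the triplicate spots was scaled 0-1 between the lowest and highest values on each array.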

[2] = target: HaloTag-ING2 PHD (mouse Ing2 200-280)
Procedure: as §1

[3] = target: anti-H3K4me3 antibody ab8580
Procedure: as §1

[4] = target: anti-H3K9me3 antibody ab8898
Procedure: as §1

[5] = peptide region: H3 1-13, peptide modifications: H3K4me1, binder concentration: 1:2,000 dilution
[6] = peptide region: H3 1-13, peptide modifications: H3K4me1, binder concentration: 1:10,000 dilution
[7] = peptide region: H2B 17-29, peptide modifications: H2BK23ac, binder concentration: 1:2,000 dilution
[8] = peptide region: H2B 17-29, peptide modifications: H2BK23ac, binder concentration: 1:10,000 dilution
[9] = peptide region: H2B 17-29, peptide modifications: H2BK24ac, binder concentration: 1:2,000 dilution
[10] = peptide region: H2B 17-29, peptide modifications: H2BK24ac, binder concentration: 1:10,000 dilution
[11] = peptide region: H3 1-13, peptide modifications: H3K4me1 H3K9ac, binder concentration: 1:2,000 dilution
[12] = peptide region: H3 1-13, peptide modifications: H3K4me1 H3K9ac, binder concentration: 1:10,000 dilution
[13] = peptide region: H2B 17-29, peptide modifications: H2BK23ac H2BK28ac, binder concentration: 1:2,000 dilution
[14] = peptide region: H2B 17-29, peptide modifications: H2BK23ac H2BK28ac, binder concentration: 1:10,000 dilution

## ARTKQTARKSTGG [H3 1-13 A R T Kme Q T A R K S T G G]
[1]; peptide region: H3 1-13, peptide modifications: H3K4me1, binder concentration: 50 nM
  peptide microarray binding signal: 0.00755 ± 0.00014
[1]; peptide region: H3 1-13, peptide modifications: H3K4me1, binder concentration: 500 nM
  peptide microarray binding signal: 0.0155 ± 0.00093
[2]; peptide region: H3 1-13, peptide modifications: H3K4me1, binder concentration: 10 nM
  peptide microarray binding signal: 0.0269 ± 0.0015
[2]; peptide region: H3 1-13, peptide modifications: H3K4me1, binder concentration: 100 nM
  peptide microarray binding signal: 0.112 ± 0.035
[3]; [5]
  peptide microarray binding signal: 0.0156 ± 0.0047
[3]; [6]
  peptide microarray binding signal: 0.0142 ± 0.0025
[4]; [5]
  peptide microarray binding signal: 0.00231 ± 0.00034
[4]; [6]
  peptide microarray binding signal: 0.00173 ± 1.7e-05

## AVTKAQKKDGKKR [H2B 17-29 A V T K A Q Kac K D G K K R]
[1]; peptide region: H2B 17-29, peptide modifications: H2BK23ac, binder concentration: 50 nM
  peptide microarray binding signal: 0.00376 ± 0.00013
[1]; peptide region: H2B 17-29, peptide modifications: H2BK23ac, binder concentration: 500 nM
  peptide microarray binding signal: 0.00514 ± 0.0009
[2]; peptide region: H2B 17-29, peptide modifications: H2BK23ac, binder concentration: 10 nM
  peptide microarray binding signal: 0.00424 ± 9.6e-05
[2]; peptide region: H2B 17-29, peptide modifications: H2BK23ac, binder concentration: 100 nM
  peptide microarray binding signal: 0.00666 ± 0.00022
[3]; [7]
  peptide microarray binding signal: 0.00051 ± 9.7e-05
[3]; [8]
  peptide microarray binding signal: 0.000742
[4]; [7]
  peptide microarray binding signal: 0.000498 ± 3.6e-05
[4]; [8]
  peptide microarray binding signal: 0.00104 ± 1.1e-05

## AVTKAQKKDGKKR [H2B 17-29 A V T K A Q K Kac D G K K R]
[1]; peptide region: H2B 17-29, peptide modifications: H2BK24ac, binder concentration: 50 nM
  peptide microarray binding signal: 0.00295 ± 0.00019
[1]; peptide region: H2B 17-29, peptide modifications: H2BK24ac, binder concentration: 500 nM
  peptide microarray binding signal: 0.00762 ± 0.00062
[2]; peptide region: H2B 17-29, peptide modifications: H2BK24ac, binder concentration: 10 nM
  peptide microarray binding signal: 0.00609 ± 0.00052
[2]; peptide region: H2B 17-29, peptide modifications: H2BK24ac, binder concentration: 100 nM
  peptide microarray binding signal: 0.0283 ± 0.032
[3]; [9]
  peptide microarray binding signal: 0.0013 ± 8.9e-05
[3]; [10]
  peptide microarray binding signal: 0.000742
[4]; [9]
  peptide microarray binding signal: 0.000347 ± 3.5e-06
[4]; [10]
  peptide microarray binding signal: 0.000577 ± 6.2e-06

## ARTKQTARKSTGG [H3 1-13 A R T Kme Q T A R Kac S T G G]
[1]; peptide region: H3 1-13, peptide modifications: H3K4me1 H3K9ac, binder concentration: 50 nM
  peptide microarray binding signal: 0.0172 ± 0.00082
[1]; peptide region: H3 1-13, peptide modifications: H3K4me1 H3K9ac, binder concentration: 500 nM
  peptide microarray binding signal: 0.0329 ± 0.0029
[2]; peptide region: H3 1-13, peptide modifications: H3K4me1 H3K9ac, binder concentration: 10 nM
  peptide microarray binding signal: 0.758 ± 0.07
[2]; peptide region: H3 1-13, peptide modifications: H3K4me1 H3K9ac, binder concentration: 100 nM
  peptide microarray binding signal: 0.727 ± 0.11
[3]; [11]
  peptide microarray binding signal: 0.27 ± 0.033
[3]; [12]
  peptide microarray binding signal: 0.157 ± 0.018
[4]; [11]
  peptide microarray binding signal: 0.00678 ± 0.00086
[4]; [12]
  peptide microarray binding signal: 0.00634 ± 0.00026

## AVTKAQKKDGKKR [H2B 17-29 A V T K A Q Kac K D G K Kac R]
[1]; peptide region: H2B 17-29, peptide modifications: H2BK23ac H2BK28ac, binder concentration: 50 nM
  peptide microarray binding signal: 0.00348 ± 0.00011
[1]; peptide region: H2B 17-29, peptide modifications: H2BK23ac H2BK28ac, binder concentration: 500 nM
  peptide microarray binding signal: 0.00929 ± 0.00055
[2]; peptide region: H2B 17-29, peptide modifications: H2BK23ac H2BK28ac, binder concentration: 10 nM
  peptide microarray binding signal: 0.00442 ± 0.00046
[2]; peptide region: H2B 17-29, peptide modifications: H2BK23ac H2BK28ac, binder concentration: 100 nM
  peptide microarray binding signal: 0.00312 ± 0.00011
[3]; [13]
  peptide microarray binding signal: 0.002 ± 0.00012
[3]; [14]
  peptide microarray binding signal: 0.000799 ± 8.3e-06
[4]; [13]
  peptide microarray binding signal: 0.000529 ± 1.3e-05
[4]; [14]
  peptide microarray binding signal: 0.000634

— the supplement of paper PMC4022240
